According to PubChem BioAssay AID2253 (Southern Research Specialized Biocontainment Screening …, 2010):
In all, about 2,200 compounds went through this assay and about 1,300 (59%) were called active. How the calls were made is not given here. So high a share suggests a set chosen from earlier hits. Not all results are given here. Results with a measured potency or affinity are listed apart.

assay: THP-1 cell cytotoxicity, dose response, cytotoxicity control for Salmonella PhoP regulon inhibitors, S. typhimurium screen hits (AID 2253); conditions: THP-1 viability, CellTiter-Glo luminescence, 72 h; series mostly up to 50 µM

| Compound | outcome |
| --- | --- |
| COc1cccc(-n2c(N)c(C(=O)Nc3c(C)n(C)n(-c4ccccc4)c3=O)c3nc4ccccc4nc32)c1 | inactive |
| CCCc1cc(=O)oc2cc(OCC(=O)N3CCc4ccccc43)ccc12 | inactive |
| CCn1c(SCc2ccc(F)cc2)nc2ccccc2c1=O | inactive |
| COc1cc(Cc2cc(N)nc(N)n2)cc(OC)c1OC | inactive |
| Cn1c(N)c(C(=O)COC(=O)C2CCCCC2)c(=O)n(C)c1=O | inactive |
| CCC(OC(=O)C(NC(=O)c1ccccc1)c1ccccc1)C(=O)Nc1cc(C)on1 (stereo not given) | inactive |
| O=C(NCCc1ccc(Cl)cc1)/C(=C/c1cccnc1)NC(=O)c1ccccc1 | inactive |
| O=C(N/N=C/c1coc2ccc(Cl)cc2c1=O)c1cc(O)cc(O)c1 | inactive |
| Cc1occc1C(=O)n1cnc2ccccc21 | inactive |
| O=c1[nH]c2ccccc2n1C1=CCCC1 | inactive |
| Cc1ccc2c(c1)cc(CN(Cc1ccc3c(c1)OCO3)C(=O)c1cnccn1)c1nnnn12 | inactive |
| COC(=O)c1sccc1N/N=C(\C)c1ccc(F)c(Cl)c1 | inactive |
| CCOc1ccc(CSC(CC(=O)O)C(=O)O)cc1 (stereo not given) | inactive |
| CC(=O)N1C(=O)C2(C(C#N)=C(N)Oc3c2c(C)nn3-c2ccccc2)c2ccccc21 (stereo not given) | inactive |
| O=C(NCc1ccc2c(c1)OCO2)c1ccc(-n2cnnn2)cc1 | inactive |
| Cc1cc(C)cc(NC(=O)CSc2nc3c(c(=O)[nH]2)CN(Cc2ccc(F)cc2)CC3)c1 | inactive |
| Cn1cc(C(CC(=O)O)C(=O)O)c2ccccc21 (stereo not given) | inactive |
| c1ccc(OCCCN2CCCC2)cc1 | inactive |
| COCCNC(=O)c1ccccc1NS(=O)(=O)c1ccc(Br)s1 | inactive |
| CCOc1ccccc1OCC(=O)Nc1ccc(S(=O)(=O)Nc2nc(C)cc(C)n2)cc1 | inactive |
| Cc1[nH]n(-c2ccccc2)c(=O)c1-c1ccc(Cl)cc1 | inactive |
| Cc1nn(-c2ccccc2)c(C)c1C(=O)OC/C(O)=C(\C#N)c1nc2ccccc2[nH]1 | inactive |
| C/C(=C\C(=O)OCCCCCCCCC(=O)O)C[C@@H]1OC[C@H](C[C@@H]2O[C@H]2[C@@H](C)[C@H](C)O)[C@@H](O)[C@H]1O | inactive |

| Compound | outcome |
| --- | --- |
| O=C1C2C3c4ccccc4C(c4ccccc43)C2C(=O)N1c1cccc2cccnc12 (stereo not given) | inactive |
| Brc1ccc2cccnc2c1 | inactive |
| CCc1cc2c(NCCC(=O)O)nc(C)nc2s1 | inactive |
| c1ccc(Oc2cc(-c3ccccc3)ncn2)cc1 | inactive |
| COc1ccc(-c2cc(C(=O)O)[nH]n2)cc1OC | inactive |
| Fc1ccc(-c2n[nH]c(=S)n2/N=C/c2c[nH]c3ccccc23)cc1 | inactive |
| CCOc1ccc(S(=O)(=O)Nc2ccc(C(=O)N/N=C/c3c(C)nn(-c4ccccc4)c3N3CCCC3)cc2)cc1 | inactive |
| Cc1cc(=O)[nH]c(N/N=C/c2c[nH]c3ccccc23)n1 | inactive |
| Cn1cccc1C(=O)OCc1csc(-c2ccccc2)n1 | inactive |
| N#CC1(C#N)COC23CCCCC2C1(C#N)C(=N)O3 (stereo not given) | inactive |
| Cc1nc(C(=O)Nc2ccc(Cl)cc2)nn1-c1ccc([N+](=O)[O-])cc1 | inactive |
| O=C(NC(CO)Cc1ccc([N+](=O)[O-])cc1)C(Cl)Cl (stereo not given) | inactive |
| CCOC(=O)C1(S(=O)(=O)c2ccccc2)CCN(Cc2ccc(Cl)cc2)CC1 | inactive |
| Cc1ccc(NC(=O)C2CC(=O)NC(N3CCCCC3)=N2)cc1Cl (stereo not given) | inactive |
| CCN(CC)C(=O)CP(=O)(c1ccccc1)c1ccccc1 | inactive |
| CCn1c2ccccc2c2cc(NC(=O)C(C)Oc3ccccc3)ccc21 (stereo not given) | inactive |
| O=C(CCNS(=O)(=O)c1cccc2nsnc12)NCc1cccs1 | inactive |
| O=C(OCC1COc2ccccc2O1)c1ccccc1F (stereo not given) | inactive |
| CCC1C2CN(C(C)=O)CC=C2C(C#N)=C(N)C1(C#N)C#N (stereo not given) | inactive |
| O=C(CCCN1C(=O)CCC1=O)Nc1ccc2c(c1)OCCO2 | inactive |
| CCCNC(=O)CSc1nnc(C)s1 | inactive |
| CC(=O)Nc1cccc(OC(=O)c2ccoc2C)c1 | inactive |
| CO/N=C(/C(=O)N[C@@H]1C(=O)N2C(C(=O)O)=CCS[C@H]12)c1cnc(N)s1 | inactive |

| Compound | outcome |
| --- | --- |
| COc1ccc(-c2ccccc2)cc1NCc1ccccc1C | inactive |
| CCOC(=O)Cc1ccc2sc(-c3ccccc3)nc2c1 | inactive |
| CC(C)NC(=O)CSc1nc(N)c(NC(=O)c2ccccc2F)c(=O)[nH]1 | inactive |
| COC(=O)Cc1c(C)nc2nc(NCc3ccc(Cl)cc3)[nH]n2c1=O | inactive |
| CN1c2ccccc2C(O)=C(C(=O)Nc2ccccc2)S1(=O)=O | inactive |
| O=C(O)CCCCCN1C(=O)c2ccc(C(=O)O)cc2C1=O | inactive |
| CC(=O)N1N=C(c2ccco2)CC1c1ccc(Br)cc1 (stereo not given) | inactive |
| CCOC(=O)CN(C)Cc1c[nH]c2ccccc12 | inactive |
| O=C(c1ccccc1S(=O)(=O)NCc1ccccc1)N1CCCC1 | inactive |
| CN(C)CCOC(=O)Cc1ccc(Cl)cc1 | inactive |
| O=C(c1cccnc1Nc1ccc2c(c1)CCC2)N1CCOCC1 | inactive |
| O=C(NCc1ccco1)c1ccc(Br)s1 | inactive |
| Cn1c(=O)n(CC(=O)Nc2ccccc2)c2ccccc21 | inactive |
| O=C(/C=C/c1ccccc1)N/C(=C/c1ccccc1)C(=O)N1CCOCC1 | inactive |
| CN(C)c1ccnc(-n2cccc2/C=N/OCc2ccccc2)c1C#N | inactive |
| COC(=O)c1sc2nc(CSc3nc4ccc(C)cc4[nH]3)[nH]c(=O)c2c1C | inactive |
| CCc1cccc2c(C#N)cn(CC(=O)NCCOC)c12 | inactive |
| CN1CCN(c2c(F)cc3c(=O)c(C(=O)O)cn4c3c2SCC4)CC1 | inactive |
| S=c1nc(-c2ccccc2)oc2c1CCCC2 | inactive |
| CCC(CC)C(=O)NCCc1ccc(OC)cc1 | inactive |
| COc1ccc(-c2ccc(C#N)c(SCC(=O)NCCc3ccccc3)n2)cc1OC | inactive |
| CCOC(=O)c1ccc2c(c1)C(=O)N(C1CCCCC1)C2=O | inactive |
| N#CC1=C(S)N(c2ccccc2)C(c2ccc(-c3ccccc3Cl)o2)NC1=O (stereo not given) | inactive |

| Compound | outcome |
| --- | --- |
| O=c1c2ccccc2nnn1Cc1ccccn1 | inactive |
| CCOC(=O)N1CCN(C(=O)c2cn(CC(C)C)c(=O)c3c2c2ccccc2n3C)CC1 | inactive |
| N#CCOC(=O)c1sccc1-n1cccc1 | inactive |
| Cc1cc(C)c(C#N)c(SCc2cn3ccccc3n2)n1 | inactive |
| CCN(CC)c1nc2n(c(=O)n1)CCO2 | inactive |
| COC(=O)Cc1c(O)ccn(Cc2ccc(F)cc2)c1=O | inactive |
| CC1CCN(C(c2cc3cc4c(cc3[nH]c2=O)OCO4)c2nnnn2CC2CCCO2)CC1 (stereo not given) | inactive |
| CCOC(=O)C1CCCN(C(=O)Cc2ccc(Cl)cc2)C1 (stereo not given) | inactive |
| Cc1ccc(N(CC(=O)N/N=C/c2ccco2)S(=O)(=O)c2ccccc2)cc1 | inactive |
| COCC(=O)N=Nc1c(O)[nH]c2ccccc12 | inactive |
| C=CCn1c(C)cc(C(=O)CSc2nc(N)cc(N)n2)c1C | inactive |
| COc1c(/C=N/Nc2nc(N3CCCCC3)nc(N3CCCCC3)n2)cccc1[N+](=O)[O-] | inactive |
| O=C(O)CC(NC(=S)NCc1ccccc1)C(=O)O (stereo not given) | inactive |
| CCCCN(C(=O)NC(=O)Nc1nc2ccc(OC)cc2s1)S(C)(=O)=O | inactive |
| CCOc1ccc(Nc2nc(NCCN3CCOCC3)nc(OC)n2)cc1 | inactive |
| CCOc1ccc(NC(=O)CCC(=O)n2nc(C)cc2C)cc1 | inactive |
| CNc1nc(Sc2ccccc2)cc(C(F)(F)F)n1 | inactive |
| Cc1ccc(/C(O)=C2\C(=O)C(=O)N(CC(C)O)C2c2cccc(F)c2)cc1 (stereo not given) | inactive |
| CCOC(=O)CCCc1c[nH]c2ccccc12 | inactive |
| NC(=O)CCc1c[nH]c2ccccc12 | inactive |
| CC1COc2c(N3CCN(C)CC3)c(F)cc3c(=O)c(C(=O)O)cn1c23 (stereo not given) | inactive |
| CCOC(=O)c1c(/N=C/c2ccc(O)cc2O)sc2c1CCC2 | inactive |
| Cn1ncc(N=Cc2ccccc2O)c1C(=O)Nc1ccccc1 | inactive |

| Compound | outcome |
| --- | --- |
| CCCc1ccc(C(=O)CCC(=O)O)cc1 | inactive |
| CCOC(=O)c1ccccc1C(=O)N1CCOCCOCCOCC1 | inactive |
| COc1ccccc1N1CCN(C(=O)CSc2nc3ccccc3o2)CC1 | inactive |
| COc1ccc(C2C(C#N)=C(N)OC3=C2C(=O)CCC3)cc1Cn1cc([N+](=O)[O-])cn1 (stereo not given) | inactive |
| Cc1ccc2nc(SCC(=O)c3c(C)[nH]c4ccccc34)[nH]c2c1 | inactive |
| CCOC(=O)c1[nH]c2ccccc2c1NC(=O)C(C)(C)C | inactive |
| CNC(=O)CSc1nnc(-c2cccnc2)n1CCc1ccccc1 | inactive |
| CCCCC1CCC(C(=O)Nc2ccccc2)CC1 (stereo not given) | inactive |
| Cn1cnnc1SCC(=O)Nc1cccc(C(=O)O)c1 | inactive |
| Cc1cccc(NC(=O)c2ccc(Cn3cc(C(F)(F)F)ccc3=O)cc2)c1 | inactive |
| S=C(c1ccc2c(c1)OCO2)N1CCCC1 | inactive |
| c1ccc(-c2ncnc3nc4n(c23)CCC4)cc1 | inactive |
| Cc1c(Cl)cccc1NC(=O)CSc1ncnc2c1cnn2CCc1ccccc1 | inactive |
| COC(=O)C1C(O)C(C)C(O)C(C)(O)/C=C\C=C(/C)C(=O)Nc2c(C)c(OC(C)=O)c3c(c2O)C(=O)C(C)=C2OCOC(=C23)/C(C)=C/C(C)(O)C(O)C(C)C1O (stereo not given) | inactive |
| CCSc1nnc(NC(=O)Cc2cccc(OC)c2)s1 | inactive |
| CNc1nnc(-c2cccc(N(C)C)c2)s1 | inactive |
| O=C(COc1ncnc2sccc12)N1CCN(S(=O)(=O)c2ccc(Cl)cc2)CC1 | inactive |
| C=CCOc1ccccc1CNCCCN1CCOCC1 | inactive |
| COc1cccc(OCC(O)CN2CCN(c3ccccn3)CC2)c1 (stereo not given) | inactive |
| Cc1ccc(NC(=S)NCCc2ccccc2)c(C)c1 | inactive |
| COc1ccc(OC)c(NC(=S)NCCCN2CCOCC2)c1 | inactive |
| O=C(O)c1cc(NCc2ccc3c(c2)OCO3)ccc1N1CCOCC1 | inactive |
| c1ccc(Cn2nnc3c(NCc4ccc5c(c4)OCO5)nc(C4CC4)nc32)cc1 | inactive |
